Among all 2,000 compounds or so, about 110 (5.5%) showed an effect of 50% or more. Many of the other results were omitted from the sample, so strong results are more common in it than they were. Residues, ends and D or L forms follow the SMILES beside them. *: point of attachment. pNA = O=[N+]([O-])c1ccc(N*)cc1; Boc = CC(C)(C)OC(=O)*

This passage reports inhibition results from ChEMBL document CHEMBL5606460, “ASAP - DENV-2 NS2B-NS3 protease fluorescence single point” (2024).

This test concerns the target Genome polyprotein (dengue virus type 2) (UniProt P29990).

As a reminder, the inhibition is the drop in the measured response relative to a control, in per cent. As for `C[C@@H](NC(=O)c1cc(Cl)ccc1NS(=O)(=O)c1ccc(Oc2ccccc2Cl)cc1)C1COC1`, the inhibition was found to be 59.2% (Thailand/16681/1984, Concentration 49.5 uM, Number of replicates 2.0, Standard deviation 0.4885797549298071 %); 68.4% (Thailand/16681/1984, Concentration 99.01 uM, Number of replicates 2.0, Standard deviation 0.152624190876378 %); 59.2% (Thailand/16681/1984, Concentration 198.0 uM, Number of replicates 2.0, Standard deviation 0.02447349481851786 %).
On to `C[C@@H](NC(=O)c1cc(Cl)ccc1NS(=O)(=O)c1ccc(Oc2ccccc2Cl)cc1)[C@H]1CCCO1`, for which the inhibition is, setting by setting: (Thailand/16681/1984, Concentration 49.5 uM, Number of replicates 2.0, Standard deviation 0.29635236214386457 %) 82.5%; (Thailand/16681/1984, Concentration 99.01 uM, Number of replicates 2.0, Standard deviation 0.052507555399236044 %) 84.4%; (Thailand/16681/1984, Concentration 198.0 uM, Number of replicates 2.0, Standard deviation 0.13838732262418607 %) 80.7%.
`Cc1cnccc1NC(=O)c1cc(C2CCCC2)n(C)c1C`: the inhibition is, setting by setting: (Thailand/16681/1984, Concentration 49.5 uM, Number of replicates 2.0, Standard deviation 1.895573393565592 %) -3.53%; (Thailand/16681/1984, Concentration 99.01 uM, Number of replicates 2.0, Standard deviation 0.7217418528634704 %) -1.88%; (Thailand/16681/1984, Concentration 198.0 uM, Number of replicates 2.0, Standard deviation 1.3851925911876457 %) 0.718%.
Consider `CC(C)CNC(=O)c1cc(Cl)ccc1NS(=O)(=O)c1ccc(Oc2ccccc2Cl)cc1`, for which the inhibition (Thailand/16681/1984, Concentration 49.5 uM, Number of replicates 2.0, Standard deviation 0.23411798845789034 %) was determined as 89.6%; the inhibition (Thailand/16681/1984, Concentration 99.01 uM, Number of replicates 2.0, Standard deviation 0.14645254355523077 %) stood at 88.7%; the inhibition (Thailand/16681/1984, Concentration 198.0 uM, Number of replicates 2.0, Standard deviation 0.2542297902177128 %) worked out at 84.4%.
Turning to `C[C@@H](CS(C)(=O)=O)NC(=O)c1cc(Cl)ccc1NS(=O)(=O)c1ccc(Oc2ccccc2Cl)cc1`, the inhibition worked out at 51.1% (Thailand/16681/1984, Concentration 49.5 uM, Number of replicates 2.0, Standard deviation 0.5989303195749703 %); 57% (Thailand/16681/1984, Concentration 99.01 uM, Number of replicates 2.0, Standard deviation 0.4213875631597994 %); 43% (Thailand/16681/1984, Concentration 198.0 uM, Number of replicates 2.0, Standard deviation 0.24651523106627876 %).
As for `COC[C@@H](C)CNC(=O)c1cc(Cl)ccc1NS(=O)(=O)c1ccc(Oc2ccccc2Cl)cc1`, the inhibition reads like this: (Thailand/16681/1984, Concentration 49.5 uM, Number of replicates 2.0, Standard deviation 0.2816677257730929 %) 82.2%; (Thailand/16681/1984, Concentration 99.01 uM, Number of replicates 2.0, Standard deviation 0.03025941418209339 %) 83.8%; (Thailand/16681/1984, Concentration 198.0 uM, Number of replicates 2.0, Standard deviation 0.3452939569842909 %) 76.9%.
Consider `CC[C@H](C#N)NC(=O)c1cc(Cl)ccc1NS(=O)(=O)c1ccc(Oc2ccccc2Cl)cc1`, for which the inhibition was 44.6% (Thailand/16681/1984, Concentration 49.5 uM, Number of replicates 2.0, Standard deviation 0.706613157296788 %); 22.1% (Thailand/16681/1984, Concentration 99.01 uM, Number of replicates 2.0, Standard deviation 0.473003628419333 %); 2.91% (Thailand/16681/1984, Concentration 198.0 uM, Number of replicates 2.0, Standard deviation 1.2548162043536224 %).
With `CNC(=O)[C@@H](C)CNS(=O)(=O)c1ccc(Oc2ccccc2Cl)cc1`, the inhibition was -0.747% (Thailand/16681/1984, Concentration 49.5 uM, Number of replicates 2.0, Standard deviation 0.8337442367954725 %); 0.957% (Thailand/16681/1984, Concentration 99.01 uM, Number of replicates 2.0, Standard deviation 0.25212885411314173 %); 2.51% (Thailand/16681/1984, Concentration 198.0 uM, Number of replicates 2.0, Standard deviation 0.23111814436827896 %).
Turning to `CCCCCNC(=O)c1cc(Cl)ccc1NS(=O)(=O)c1ccc(Oc2ccccc2Cl)cc1`, the inhibition (Thailand/16681/1984, Concentration 49.5 uM, Number of replicates 2.0, Standard deviation 0.23227296801747743 %) is 78.7%; the inhibition (Thailand/16681/1984, Concentration 99.01 uM, Number of replicates 2.0, Standard deviation 0.006678758202430312 %) was determined as 76.9%; the inhibition (Thailand/16681/1984, Concentration 198.0 uM, Number of replicates 2.0, Standard deviation 0.04271599955318515 %) is 65.6%.
Take `CC(C)Nc1nc2cc(NCc3cccc(C(N)=O)c3)ccc2[nH]1`: the inhibition (Thailand/16681/1984, Concentration 49.5 uM, Number of replicates 2.0, Standard deviation 0.023235641877752903 %) is -0.517%; the inhibition (Thailand/16681/1984, Concentration 99.01 uM, Number of replicates 2.0, Standard deviation 0.06423980503181957 %) was 1.24%; the inhibition (Thailand/16681/1984, Concentration 198.0 uM, Number of replicates 2.0, Standard deviation 0.8255495407458023 %) was 3.31%.
Consider `CSCC[C@H](NC(=O)OC(C)(C)C)C(=O)N1CCC[C@H]1C(=O)Nc1ccc([N+](=O)[O-])cc1` (Boc-Met-Pro-pNA), for which the inhibition runs as follows: (Thailand/16681/1984, Concentration 49.5 uM, Number of replicates 2.0, Standard deviation 0.6934296230825803 %) 10.3%; (Thailand/16681/1984, Concentration 99.01 uM, Number of replicates 2.0, Standard deviation 0.4989876662884813 %) 17.1%; (Thailand/16681/1984, Concentration 198.0 uM, Number of replicates 2.0, Standard deviation 0.32485037523299065 %) 29.3%.
Turning to `CNC(=O)C1CCC(Nc2nc(Cl)cc3c(F)cccc23)CC1` (stereo not given), under “Thailand/16681/1984, Concentration 49.95 uM, Number of replicates 2.0, Standard deviation 5.365912193998162 %”, the inhibition was -9.93%.
Take `C[C@@H](NC(=O)C1CCN(c2ccc(C=O)cc2)CC1)c1ccc2ccccc2c1`: the inhibition (Thailand/16681/1984, Concentration 25.0 uM, Number of replicates 1.0) came to 1.94%.
